Laboratory results published in publication PMC7862700, “An all-to-all approach to the identification of sequence-specific readers for epigenetic DNA modifications on cytosine”.

Tests used:
Assay in all cases: DAPPL (digital affinity profiling via proximity ligation, sequencing); 10 mM Tris-HCl pH 7.5, 50 mM NaCl, 1 mM DTT, 4% glycerol, room temperature, 30 min; GST-TFs on glutathione beads, 16-mer random dsDNA library, 0.1% formaldehyde crosslink after washing; high values mean tight binding
FEV = target: T1, FEV (Homo sapiens, UniProt Q99581 1-238); settings: protein: recombinant; tags: N-terminal GST; dsDNA, one strand shown
T1 sequence: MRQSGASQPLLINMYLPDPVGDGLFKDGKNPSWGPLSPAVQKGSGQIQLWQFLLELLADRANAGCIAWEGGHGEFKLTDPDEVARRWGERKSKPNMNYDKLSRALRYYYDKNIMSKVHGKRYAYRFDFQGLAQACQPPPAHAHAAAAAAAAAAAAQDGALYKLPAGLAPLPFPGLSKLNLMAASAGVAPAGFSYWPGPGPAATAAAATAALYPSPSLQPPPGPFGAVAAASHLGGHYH
Summary of the method: (§1)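 Binding signal is each hexamer's read frequency for a factor divided by its frequency in the tag-only sample. The factors were GST-fused human transcription factors from yeast, captured on glutathione beads, DNA-barcoded and pooled with that sample. Pools were incubated with 200 nmole of a random double-stranded 16-mer DNA library in Tris/NaCl/DTT/glycerol buffer at room temperature for 30 min, then washed, crosslinked with 0.1% formaldehyde, proximity-ligated with BsaI/T4 ligase (1 h, 37 °C), PCR-amplified and sequenced on an Illumina NextSeq500.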

ETV5 = ETV5 (Homo sapiens, UniProt P41161 1-510); settings: protein: recombinant; tags: N-terminal GST; dsDNA, one strand shown
Summary of the method: as §1

HSF1 = HSF1 (Homo sapiens, UniProt Q00613 1-529); settings: protein: recombinant; tags: N-terminal GST; chain copies: 3; dsDNA, one strand shown
Summary of the method: as §1

SPIC = target: T2, SPIC (Homo sapiens, UniProt Q8N5J4 1-248); settings: protein: recombinant; tags: N-terminal GST; dsDNA, one strand shown
T2 sequence: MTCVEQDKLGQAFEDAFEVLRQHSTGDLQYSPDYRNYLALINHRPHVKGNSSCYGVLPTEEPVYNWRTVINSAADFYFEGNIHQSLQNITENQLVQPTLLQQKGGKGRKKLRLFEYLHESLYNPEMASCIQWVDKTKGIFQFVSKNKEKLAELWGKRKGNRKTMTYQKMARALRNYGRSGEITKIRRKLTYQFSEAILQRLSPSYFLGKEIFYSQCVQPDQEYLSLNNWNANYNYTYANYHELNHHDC
Summary of the method: as §1

ELF4 = ELF4 (Homo sapiens, UniProt Q99607 1-663); settings: protein: recombinant; tags: N-terminal GST; dsDNA, one strand shown
Summary of the method: as §1

ETV2 = target: T3, ETV2 (Homo sapiens, UniProt O00321 1-342); settings: protein: recombinant; tags: N-terminal GST; dsDNA, one strand shown
T3 sequence: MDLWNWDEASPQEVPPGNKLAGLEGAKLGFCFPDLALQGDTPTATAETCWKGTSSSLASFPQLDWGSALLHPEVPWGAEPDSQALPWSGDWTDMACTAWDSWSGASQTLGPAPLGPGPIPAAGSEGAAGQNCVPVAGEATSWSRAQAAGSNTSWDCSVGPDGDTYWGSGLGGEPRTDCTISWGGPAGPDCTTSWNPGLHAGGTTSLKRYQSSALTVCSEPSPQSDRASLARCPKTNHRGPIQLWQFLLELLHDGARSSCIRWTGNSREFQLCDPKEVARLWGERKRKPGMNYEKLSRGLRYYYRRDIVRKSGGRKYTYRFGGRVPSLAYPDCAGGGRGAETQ
Summary of the method: as §1

ELF3 = target: T4, ELF3 (Homo sapiens, UniProt P78545 1-371); settings: protein: recombinant; tags: N-terminal GST; dsDNA, one strand shown
T4 sequence: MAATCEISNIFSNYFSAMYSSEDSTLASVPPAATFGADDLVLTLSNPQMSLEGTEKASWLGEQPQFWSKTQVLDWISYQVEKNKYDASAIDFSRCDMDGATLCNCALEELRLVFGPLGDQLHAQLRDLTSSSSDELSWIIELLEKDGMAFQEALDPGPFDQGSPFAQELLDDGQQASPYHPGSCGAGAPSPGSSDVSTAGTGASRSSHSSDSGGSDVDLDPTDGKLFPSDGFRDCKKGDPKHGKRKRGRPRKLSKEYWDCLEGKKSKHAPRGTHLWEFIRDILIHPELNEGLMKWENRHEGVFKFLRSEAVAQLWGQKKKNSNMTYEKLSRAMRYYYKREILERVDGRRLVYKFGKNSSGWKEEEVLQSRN
Summary of the method: as §1

CRX = CRX (Homo sapiens, UniProt O43186 1-299); settings: protein: recombinant; tags: N-terminal GST; dsDNA, one strand shown
Summary of the method: as §1

ETV1 = ETV1 (Homo sapiens, UniProt P50549 1-477); settings: protein: recombinant; tags: N-terminal GST; dsDNA, one strand shown
Summary of the method: as §1

ERF = target: T5, ERF (Homo sapiens, UniProt P50548 1-548); settings: protein: recombinant; tags: N-terminal GST; dsDNA, one strand shown
T5 sequence: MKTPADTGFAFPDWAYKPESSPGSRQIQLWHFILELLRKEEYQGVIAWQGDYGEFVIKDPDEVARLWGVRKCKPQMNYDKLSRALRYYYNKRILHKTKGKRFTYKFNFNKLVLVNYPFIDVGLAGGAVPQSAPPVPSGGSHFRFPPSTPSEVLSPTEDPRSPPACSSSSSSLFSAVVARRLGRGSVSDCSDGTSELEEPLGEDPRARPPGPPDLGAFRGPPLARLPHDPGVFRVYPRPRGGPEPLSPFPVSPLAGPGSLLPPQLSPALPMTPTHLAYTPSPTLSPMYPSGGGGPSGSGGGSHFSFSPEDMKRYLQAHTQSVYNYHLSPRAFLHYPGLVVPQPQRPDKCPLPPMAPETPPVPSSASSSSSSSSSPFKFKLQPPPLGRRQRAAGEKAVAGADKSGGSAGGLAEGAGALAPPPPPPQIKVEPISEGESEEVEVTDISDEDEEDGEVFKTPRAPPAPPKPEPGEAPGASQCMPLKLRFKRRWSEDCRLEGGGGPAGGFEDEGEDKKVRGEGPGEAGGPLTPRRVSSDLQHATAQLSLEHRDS
Summary of the method: as §1

ETV3L = target: T6, ETV3L (Homo sapiens, UniProt Q6ZN32 1-361); settings: protein: recombinant; tags: N-terminal GST; dsDNA, one strand shown
T6 sequence: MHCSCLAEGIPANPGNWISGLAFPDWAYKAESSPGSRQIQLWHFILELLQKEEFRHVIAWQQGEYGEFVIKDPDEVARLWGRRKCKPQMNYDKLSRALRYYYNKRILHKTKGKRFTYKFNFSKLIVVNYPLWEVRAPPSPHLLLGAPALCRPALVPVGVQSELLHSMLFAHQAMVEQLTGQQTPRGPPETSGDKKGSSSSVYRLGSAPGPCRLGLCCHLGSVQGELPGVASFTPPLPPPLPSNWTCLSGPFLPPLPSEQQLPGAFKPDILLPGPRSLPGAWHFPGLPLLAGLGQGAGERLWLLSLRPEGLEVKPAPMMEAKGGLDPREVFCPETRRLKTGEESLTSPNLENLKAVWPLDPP
Summary of the method: as §1

ETS2 = target: T7, ETS2 (Homo sapiens, UniProt P15036 1-469); settings: protein: recombinant; tags: N-terminal GST; dsDNA, one strand shown
T7 sequence: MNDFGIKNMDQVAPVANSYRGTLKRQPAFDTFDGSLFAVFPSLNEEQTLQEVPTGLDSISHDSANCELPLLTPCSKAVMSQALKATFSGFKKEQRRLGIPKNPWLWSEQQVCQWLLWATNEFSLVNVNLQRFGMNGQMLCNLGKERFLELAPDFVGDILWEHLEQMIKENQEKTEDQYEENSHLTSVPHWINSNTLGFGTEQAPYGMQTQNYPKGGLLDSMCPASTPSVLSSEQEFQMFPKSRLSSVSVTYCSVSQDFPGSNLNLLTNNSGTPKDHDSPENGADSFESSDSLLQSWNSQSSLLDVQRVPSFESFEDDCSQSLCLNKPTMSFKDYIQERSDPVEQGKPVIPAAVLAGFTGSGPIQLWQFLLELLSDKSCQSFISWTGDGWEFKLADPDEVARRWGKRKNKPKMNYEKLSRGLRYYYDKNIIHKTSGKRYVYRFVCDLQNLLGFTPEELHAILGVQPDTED
Summary of the method: as §1

ETV7 = target: T8, ETV7 (Homo sapiens, UniProt Q9Y603 1-341); settings: protein: recombinant; tags: N-terminal GST; dsDNA, one strand shown
T8 sequence: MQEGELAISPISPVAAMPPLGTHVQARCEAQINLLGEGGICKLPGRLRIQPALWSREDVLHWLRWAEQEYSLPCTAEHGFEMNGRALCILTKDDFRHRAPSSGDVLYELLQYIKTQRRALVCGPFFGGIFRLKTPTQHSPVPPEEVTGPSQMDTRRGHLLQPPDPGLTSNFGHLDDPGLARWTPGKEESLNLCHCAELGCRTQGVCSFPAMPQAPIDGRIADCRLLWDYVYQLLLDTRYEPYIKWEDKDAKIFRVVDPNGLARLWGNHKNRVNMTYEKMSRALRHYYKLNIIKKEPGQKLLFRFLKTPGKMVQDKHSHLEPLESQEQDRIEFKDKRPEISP
Summary of the method: as §1

ELF5 = target: T9, ELF5 (Homo sapiens, UniProt Q9UKW6-2 1-255); settings: protein: recombinant; tags: N-terminal GST; dsDNA, one strand shown
T9 sequence: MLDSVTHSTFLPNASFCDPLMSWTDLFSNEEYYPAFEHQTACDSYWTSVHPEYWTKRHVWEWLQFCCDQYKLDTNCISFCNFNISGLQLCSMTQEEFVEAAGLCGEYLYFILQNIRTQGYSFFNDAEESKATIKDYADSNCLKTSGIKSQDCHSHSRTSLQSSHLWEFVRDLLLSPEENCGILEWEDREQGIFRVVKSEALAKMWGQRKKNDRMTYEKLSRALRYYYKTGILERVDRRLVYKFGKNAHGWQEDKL
Summary of the method: as §1

ETV3 = target: T10, ETV3 (Homo sapiens, UniProt P41162-2 1-143); settings: protein: recombinant; tags: N-terminal GST; dsDNA, one strand shown
T10 sequence: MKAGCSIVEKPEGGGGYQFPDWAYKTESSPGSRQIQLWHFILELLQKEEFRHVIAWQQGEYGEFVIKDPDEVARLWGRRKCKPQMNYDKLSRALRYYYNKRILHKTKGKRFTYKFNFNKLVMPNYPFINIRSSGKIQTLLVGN
Summary of the method: as §1

Sequence of ETV5 (P41161 whole entry): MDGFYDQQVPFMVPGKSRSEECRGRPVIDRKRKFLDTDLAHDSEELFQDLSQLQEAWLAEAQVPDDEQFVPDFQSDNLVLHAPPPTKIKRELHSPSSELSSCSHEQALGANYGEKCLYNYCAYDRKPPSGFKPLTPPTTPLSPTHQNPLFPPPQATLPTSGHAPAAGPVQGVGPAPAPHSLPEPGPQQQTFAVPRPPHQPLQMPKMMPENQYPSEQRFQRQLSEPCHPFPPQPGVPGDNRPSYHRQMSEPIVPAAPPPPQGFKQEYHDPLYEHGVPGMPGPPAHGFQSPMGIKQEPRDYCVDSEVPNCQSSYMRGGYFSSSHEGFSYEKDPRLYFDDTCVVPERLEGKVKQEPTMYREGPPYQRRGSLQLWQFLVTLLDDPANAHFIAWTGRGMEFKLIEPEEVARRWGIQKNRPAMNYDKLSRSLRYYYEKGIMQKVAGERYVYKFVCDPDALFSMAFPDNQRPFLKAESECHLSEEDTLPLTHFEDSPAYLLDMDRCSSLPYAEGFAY
Sequence of ELF4 (Q99607 whole entry): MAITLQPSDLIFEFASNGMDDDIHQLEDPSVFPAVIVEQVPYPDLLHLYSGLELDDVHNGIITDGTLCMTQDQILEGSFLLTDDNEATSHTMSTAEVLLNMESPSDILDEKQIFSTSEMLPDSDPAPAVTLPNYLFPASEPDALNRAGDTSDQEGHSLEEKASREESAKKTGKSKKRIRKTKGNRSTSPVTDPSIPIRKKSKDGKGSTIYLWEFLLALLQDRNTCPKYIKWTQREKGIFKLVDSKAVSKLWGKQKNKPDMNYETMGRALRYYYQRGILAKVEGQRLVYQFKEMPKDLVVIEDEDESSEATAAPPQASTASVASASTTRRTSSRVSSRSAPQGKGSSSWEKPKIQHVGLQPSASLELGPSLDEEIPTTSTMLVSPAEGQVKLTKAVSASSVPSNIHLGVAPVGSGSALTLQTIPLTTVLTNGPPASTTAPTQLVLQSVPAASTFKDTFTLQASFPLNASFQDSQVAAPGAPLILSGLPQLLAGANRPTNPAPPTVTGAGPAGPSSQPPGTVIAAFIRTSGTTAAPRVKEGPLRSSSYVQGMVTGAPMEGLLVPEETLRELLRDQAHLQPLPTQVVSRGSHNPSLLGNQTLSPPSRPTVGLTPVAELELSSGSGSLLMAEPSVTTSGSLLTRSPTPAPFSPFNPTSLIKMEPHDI
Sequence of ETV1 (P50549 whole entry): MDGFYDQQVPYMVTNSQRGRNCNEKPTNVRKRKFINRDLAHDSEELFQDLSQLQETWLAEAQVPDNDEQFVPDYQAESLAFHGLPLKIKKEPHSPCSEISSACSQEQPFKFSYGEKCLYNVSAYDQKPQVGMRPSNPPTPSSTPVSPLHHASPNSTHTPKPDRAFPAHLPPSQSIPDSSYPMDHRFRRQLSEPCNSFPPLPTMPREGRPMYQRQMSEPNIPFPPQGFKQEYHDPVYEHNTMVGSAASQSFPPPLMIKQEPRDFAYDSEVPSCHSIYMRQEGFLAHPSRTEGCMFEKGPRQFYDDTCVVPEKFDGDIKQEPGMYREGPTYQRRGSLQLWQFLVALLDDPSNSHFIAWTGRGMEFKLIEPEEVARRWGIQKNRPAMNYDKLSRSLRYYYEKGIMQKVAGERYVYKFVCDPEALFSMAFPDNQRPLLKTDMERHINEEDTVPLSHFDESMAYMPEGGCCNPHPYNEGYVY
Sequence of CRX (O43186 whole entry): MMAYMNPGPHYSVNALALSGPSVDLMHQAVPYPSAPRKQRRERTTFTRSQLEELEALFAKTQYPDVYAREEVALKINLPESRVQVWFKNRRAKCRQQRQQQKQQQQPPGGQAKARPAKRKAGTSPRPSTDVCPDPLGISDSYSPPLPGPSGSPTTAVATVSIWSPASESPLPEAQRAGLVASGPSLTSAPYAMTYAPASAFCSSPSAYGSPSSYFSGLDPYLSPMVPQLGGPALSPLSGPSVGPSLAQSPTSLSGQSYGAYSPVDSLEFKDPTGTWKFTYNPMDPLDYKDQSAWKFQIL
Sequence of HSF1 (Q00613 whole entry): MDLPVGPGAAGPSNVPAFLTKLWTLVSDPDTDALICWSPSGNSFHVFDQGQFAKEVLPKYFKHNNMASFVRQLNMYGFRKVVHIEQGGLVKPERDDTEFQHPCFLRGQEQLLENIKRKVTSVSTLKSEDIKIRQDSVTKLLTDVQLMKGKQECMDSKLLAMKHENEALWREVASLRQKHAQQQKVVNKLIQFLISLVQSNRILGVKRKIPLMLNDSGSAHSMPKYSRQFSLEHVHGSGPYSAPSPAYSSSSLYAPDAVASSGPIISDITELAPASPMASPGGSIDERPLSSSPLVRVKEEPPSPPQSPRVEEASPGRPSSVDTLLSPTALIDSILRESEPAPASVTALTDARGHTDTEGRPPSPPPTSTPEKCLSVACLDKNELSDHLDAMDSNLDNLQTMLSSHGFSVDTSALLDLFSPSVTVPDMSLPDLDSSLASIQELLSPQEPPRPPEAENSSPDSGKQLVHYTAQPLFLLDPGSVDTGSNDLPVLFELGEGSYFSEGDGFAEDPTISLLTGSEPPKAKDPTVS

Q: ACGATC was tested. Which binding signal (FEV) did it give?
A: Its binding signal is 1.07 fold enrichment (6-mer frequency, TF over GST control).

Q: What about the binding signal (ETV5) of the same sequence?
A: Its binding signal is 1.06 fold enrichment (6-mer frequency, TF over GST control).

Q: And the binding signal (HSF1)?
A: The binding signal was 1.15 fold enrichment (6-mer frequency, TF over GST control).

Q: What about the binding signal (SPIC) of the same sequence?
A: The binding signal was 1.02 fold enrichment (6-mer frequency, TF over GST control).

Q: What about the binding signal (ELF4) of the same sequence?
A: Its binding signal is 1.08 fold enrichment (6-mer frequency, TF over GST control).

Q: What about the binding signal (ETV2) of the same sequence?
A: Its binding signal is 1.09 fold enrichment (6-mer frequency, TF over GST control).

Q: And the binding signal (ELF3)?
A: The binding signal was 1.04 fold enrichment (6-mer frequency, TF over GST control).

Q: And the binding signal (CRX)?
A: Its binding signal is 1.14 fold enrichment (6-mer frequency, TF over GST control).

Q: And the binding signal (ETV1)?
A: Its binding signal is 1.05 fold enrichment (6-mer frequency, TF over GST control).

Q: And the binding signal (ERF)?
A: Its binding signal is 1.16 fold enrichment (6-mer frequency, TF over GST control).

Q: What about the binding signal (ETV3L) of the same sequence?
A: Its binding signal is 1.02 fold enrichment (6-mer frequency, TF over GST control).

Q: And the binding signal (ETS2)?
A: The binding signal was 1.14 fold enrichment (6-mer frequency, TF over GST control).

Q: And the binding signal (ETV7)?
A: Its binding signal is 1 fold enrichment (6-mer frequency, TF over GST control).

Q: What about the binding signal (ELF5) of the same sequence?
A: The binding signal was 1.01 fold enrichment (6-mer frequency, TF over GST control).

Q: What about the binding signal (ETV3) of the same sequence?
A: Its binding signal is 1.03 fold enrichment (6-mer frequency, TF over GST control).
